The values that follow come from PubChem BioAssay AID1259417 (TB Discovery Research, Infectious Disease Research Institute, 2018).

The experiment can be described thus: M. tuberculosis growth inhibition, HTS (AID 1259417).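 Also: bacteria grown with compound for 5 days at 37 °C.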 The settings on record: stronger effect = higher value, concentration not given here.
Setting [1] is: M. tuberculosis DsRed fluorescence growth inhibition.
Where [2] appears, read: M. tuberculosis growth inhibition.

Structures are written as SMILES. Screen size: about 1,100 compounds; about 760 (69%) were called active. No rule for the calls is given here. The set was probably picked from earlier hits. The list shows a part of the results.

One may read the inhibition as the drop in the measured response relative to a control, in per cent. In the case of `O=C(NCCc1ccc(Cl)cc1)c1ccc(CNc2c(N3CCOCC3)c(=O)c2=O)cc1`, the inhibition is, setting by setting: under setting [1], 96% (active); under setting [2], 88.6%.

Regarding `CCCCOC(=O)CSc1nc(N)c(C#N)c(-c2ccc(OC)cc2)c1C#N`, the inhibition reads like this: under setting [1], 4.48% (active); under setting [2], 30.9%.

For `COC(=O)c1ccc2nc(C)cc(Nc3ccc(OCc4ccccc4)cc3)c2c1`, the inhibition under setting [1] is 92.1% (active) and the inhibition under setting [2] came to 99.7%.

In the case of `Brc1ccc(-c2nn(-c3ccccc3)cc2CNCc2ccccc2)cc1`, the inhibition is, setting by setting: under setting [1], 23.1% (active); under setting [2], 39.4%.

As for `O=C(OCc1nnc(-c2ccccc2)o1)c1cc(-c2cccs2)nc2ccccc12`, the inhibition under setting [1] was 83.3% (active) and the inhibition under setting [2] came out at 100%.

Regarding `CCOC(=O)COc1cc(OCC(=O)OCC)c2c(=O)cc(-c3ccccc3)oc2c1`, the inhibition is, setting by setting: under setting [1], 63.7% (active); under setting [2], 71.2%.

Take `CCn1c(NCc2c(O)ccc3ccccc23)nc2ccccc21`: the inhibition is 77.8% (active) under setting [1] and 89% under setting [2].

On to `CCOC(=O)c1cc(-c2csc(COc3ccc(Cl)cc3)n2)on1`, for which the inhibition reads like this: under setting [1], 100% (active); under setting [2], 99.5%.

Take `Cc1ccc(C)c(-c2cc(C(=O)Nc3nccs3)c3ccccc3n2)c1`: the inhibition under setting [1] is -0.261% (inactive) and the inhibition under setting [2] is -26.2%.

As to `Cc1ccc2sc(N(CCCn3ccnc3)C(=O)c3cccs3)nc2c1C`, the inhibition is, setting by setting: under setting [1], 98.3% (active); under setting [2], 99.1%.

On to `CCOC(=O)c1cc(-c2ccccc2)sc1NC(=S)NC1CCN(Cc2ccccc2)CC1`, for which the inhibition is, setting by setting: under setting [1], 18.5% (inactive); under setting [2], 1.16%.

Regarding `COc1c2ccoc2nc2c(OC)cccc12`, the inhibition was 98.6% (active) under setting [1] and 99.6% under setting [2].

For the compound `O=S1(=O)C=C(Sc2nc3ccccc3s2)c2ccccc21`, the inhibition was 100% (active) under setting [1] and 99.8% under setting [2].

`COc1cc(C(=O)Nc2sc3c(c2C(N)=O)CCCC3)c(Br)c(OC)c1OC`: the inhibition runs as follows: under setting [1], 27.3% (inactive); under setting [2], 4.82%.

Regarding `COC(=O)CSc1cc(SCC(=O)OC)c(C#N)c(SCC(=O)OC)c1`, the inhibition reads like this: under setting [1], 28.8% (inactive); under setting [2], 23.9%.

Consider `Cc1cc(C)nc(N=C(N)Nc2cc(Cl)ccc2Oc2ccccc2)n1`, for which the inhibition was 97.1% (active) under setting [1] and 99.6% under setting [2].

For the compound `CC(C)(C)c1ccc(C(=O)Nc2nnc(-c3cccnc3)o2)cc1`, the inhibition is, setting by setting: under setting [1], 83.8% (active); under setting [2], 89.3%.

As for `CCOC(=O)CSc1ccc(-c2nc3cc(C)c(C)cc3[nH]2)cn1`, the inhibition was 94.3% (active) under setting [1] and 96% under setting [2].

Consider `O=C(Nc1ccc(-c2nc3ccccc3c(=O)o2)cc1)c1ccccc1I`, for which the inhibition by setting is: under setting [1], 78.1% (active); under setting [2], 85.2%.

`CC(Sc1nnc(N)s1)C(=O)Nc1nc2c(s1)CCCC2` (stereo not given): the inhibition reads like this: under setting [1], 18.7% (inactive); under setting [2], 26%.

For `O=C(NCCc1ccc(Cl)cc1)C1CCC(CNc2c(N3CCCCC3)c(=O)c2=O)CC1` (stereo not given), the inhibition is 96.1% (active) under setting [1] and 90% under setting [2].

As for `O=C(Nc1ccc2c(c1)CCC2)c1ccc(Br)s1`, the inhibition reads like this: under setting [1], 25.5% (inactive); under setting [2], 10.7%.

As for `O=C1c2cccc3cccc(c23)C(=O)N1CC1CCN(CC(O)COc2ccc3ccccc3c2)CC1` (stereo not given), the inhibition under setting [1] was 37.2% (active) and the inhibition under setting [2] was found to be 31.4%.

For the compound `Oc1ccc(CNc2ccccc2O)cc1`, the inhibition by setting is: under setting [1], 98.3% (active); under setting [2], 97.3%.

As for `COC(=O)COc1ccc2c(=O)c(-c3ccc(Cl)cc3)coc2c1`, the inhibition under setting [1] is 78.7% (active) and the inhibition under setting [2] is 94.8%.

Consider `CC1CC(C)CN(C(=O)Nc2ccc(Cl)c(Cl)c2)C1` (stereo not given), for which the inhibition was 9.98% (inactive) under setting [1] and 2.73% under setting [2].

In the case of `Fc1ccc(Nc2nc(-c3ccccn3)cs2)cc1`, the inhibition under setting [1] was 93.9% (active) and the inhibition under setting [2] is 94.1%.

Consider `O=C(COc1ccc(Cl)cc1)Nc1ccc(N2CCN(C(=O)c3ccco3)CC2)c(Cl)c1`, for which the inhibition runs as follows: under setting [1], 0.893% (inactive); under setting [2], -16.5%.

With `COc1ccc(OC)c(NC(=O)c2cc3cc(Br)ccc3oc2=O)c1`, the inhibition by setting is: under setting [1], 9.39% (active); under setting [2], 46.5%.

Regarding `CC(C)(C)C(=O)Nc1nnc(-c2ccc(Br)cc2)o1`, the inhibition reads like this: under setting [1], 90.8% (active); under setting [2], 84.1%.

As for `O=C(C[n+]1cc(-c2ccc(Cl)c(Cl)c2)n2c1CCC2)N1c2ccccc2Sc2ccccc21`, the inhibition by setting is: under setting [1], 37.7% (active); under setting [2], 43.1%.

On to `Cc1cccc(NC(=S)NCCN2CCN(c3ccc(F)c(Cl)c3)CC2)c1C`, for which the inhibition runs as follows: under setting [1], 9.39% (inactive); under setting [2], -14%.

For `CC(C)(C)c1ccc(C(=O)Nc2nnc(-c3ccncc3)o2)cc1`, the inhibition is 64.6% (active) under setting [1] and 77.1% under setting [2].

Regarding `Cc1nc2ccccc2n1CC(O)COc1ccc(C2C=CCC2)cc1` (stereo not given), the inhibition reads like this: under setting [1], 101% (active); under setting [2], 101%.

For the compound `CCOC(=O)c1cc(-c2csc(-c3ccc(C(F)(F)F)cc3)n2)on1`, the inhibition is, setting by setting: under setting [1], 63.4% (active); under setting [2], 83.4%.

In the case of `O=C(Nc1nnc(-c2ccc(Cl)cc2)o1)c1ccco1`, the inhibition was 20% (active) under setting [1] and 48.4% under setting [2].

As to `COc1ccc(-c2nnc(SCC(=O)NCCc3ccccc3)o2)cc1`, the inhibition is 93.3% (active) under setting [1] and 88.5% under setting [2].

Take `COC(=O)COc1ccc2c(-c3ccc(OC)cc3)cc(=O)oc2c1`: the inhibition is, setting by setting: under setting [1], 97.7% (active); under setting [2], 98.3%.

For `COC(=O)COc1ccc(NC(=O)COc2cccc(C)c2)cc1`, the inhibition reads like this: under setting [1], 68.1% (active); under setting [2], 90.9%.

In the case of `O=C(COc1ccc2c(-c3ccccc3)cc(=O)oc2c1)OC1CCCCC1`, the inhibition was 11.7% (active) under setting [1] and 53.3% under setting [2].

As to `COc1ccc(C(C)(C)C)cc1NC(=S)Nc1ccc(Cl)c(Cl)c1`, the inhibition is 0.0351% (inactive) under setting [1] and -14.6% under setting [2].

Consider `Cc1ccc(C)c(-c2nnc(NC(=O)C(C)C)o2)c1`, for which the inhibition is 67% (active) under setting [1] and 78.6% under setting [2].

As for `Cc1ccc(C)c(-c2nnc(NC(=O)c3cc(Cl)sc3Cl)o2)c1`, the inhibition under setting [1] is 99.2% (active) and the inhibition under setting [2] was determined as 96.3%.

In the case of `CSc1cccc(-c2nnc(NC(=O)c3ccc([N+](=O)[O-])s3)o2)c1`, the inhibition is, setting by setting: under setting [1], 13% (active); under setting [2], 56.8%.

Turning to `Cc1coc2c1C(=O)C(=O)c1c-2ccc2c1CCCC2(C)C`, the inhibition was 96.6% (active) under setting [1] and 98.4% under setting [2].
